# Results as given in article PMC4552634, “A New Set of Chemical Starting Points with Plasmodium falciparum Transmission-Blocking Potential for Antimalarial Drug Discovery” (PLoS ONE, 2015).
# Among all 13,000 compounds or so, about 3,200 (25%) showed an effect of 50% or more. The list shows a part of the results.
# Test system: P. falciparum stage V gametocytes
# Parameters: BacTiter-Glo ATP luminescence viability of purified stage V gametocytes in 384-well plates, per cent inhibition versus DMSO
# Conditions: 48 h, 5 µM; inhibitor
row,SMILES,% Inhibition [%]
1,Cc1cc(N[C@@H](CC(C)C)C(=O)NCc2cccs2)nc(NCCc2ccccc2)n1 [TCMDC-134779],68.3
2,CN1CCN(c2cc(-c3cccc(C(F)(F)F)c3)nc(-c3ccncc3)n2)CC1 [TCMDC-125413],29.7
3,COc1ccc(-c2cc(C(=O)Nc3ccc4nc(-c5ccccc5)[nH]c4c3)[nH]n2)cc1 [TCMDC-134399],-1.351
4,COc1cc(OC)c2c(C)cc(NCCCn3ccnc3)nc2c1 [TCMDC-125762],61.26
5,COc1ccc(CN2C(=S)N(Cc3ccccc3)C(=O)C2CC(=O)Nc2ccccc2)cc1OC (stereo not shown) [TCMDC-123874],33.25
6,O=C(/C=C/c1ccc(C(F)(F)F)cc1)NCCCCCN1CCCN(C(=O)Nc2ccc(F)c(Cl)c2)CC1 [TCMDC-136107],77.99
7,C=CCNC(CCCCC)c1ccc(OCCOc2ccc(C(CCCCC)NCC=C)cc2)cc1 (stereo not shown) [TCMDC-137483],106.6
8,O=C(N[C@@H](CC1CCCCC1)C(=O)NCCN1CCCC1)c1ccc(O)c(-c2cccc(C(F)(F)F)c2)c1 [TCMDC-140811],39
9,CCOC(=O)c1ccc(-c2c(C(F)(F)F)noc2-c2cc(CC)c(OC)cc2O)o1 [TCMDC-124150],2.818
10,CCn1c(C2CCN(CCC3CCN(C(=O)/C=C/c4ccc(Cl)c(Cl)c4)CC3)CC2)nc2ccccc21 [TCMDC-140221],-5.757
11,CC(C)CN(c1nc(C(=O)NNC(=O)[C@H](CC2CC2)NC(=O)c2cc3cc(OCCN4CCCCC4)ccc3o2)cs1)C1CC1 [TCMDC-139232],55.6
12,COc1cccc(CNC(=O)c2ccnc(-c3ccc(CNCCOc4ccccc4)cc3)c2)c1 [TCMDC-134501],1.442
13,Cc1ccc(-n2c(C)nc3c(Nc4ccc(-c5ccncc5)cc4)ncnc32)c(C)c1 [TCMDC-136289],103.3
14,CN(C)CCOc1cccc(-c2cnc(N)c(-c3nc4ccc(S(C)(=O)=O)cc4[nH]3)c2)c1 [TCMDC-133722],17.79
15,CCCCCC(C)N=C(Nc1ccc([N+](=O)[O-])cc1O)Nc1ccccc1Br (stereo not drawn) [TCMDC-140073],-48.06
16,Cc1cc(NC(=O)[C@H](CC2CCCCC2)Nc2ccc(C#N)c3ccccc23)ccc1F [TCMDC-136627],3.721
17,Cc1nnc2sc(-c3cccc(NC(=O)c4ccc(N5CCCCC5)c([N+](=O)[O-])c4)c3)nn12 [TCMDC-125211],2.608
18,CC1(C)N=C(N)N=C(N)N1c1cccc(Cl)c1 [TCMDC-123960],45.27
19,COc1ccc2nc3ccccc3c(NCCN3CCN(C)CC3)c2c1 [TCMDC-138017],69.17
20,CN1CCN(CCCN(Cc2csc(-c3ccc(CNCc4ccccc4)cc3)n2)S(=O)(=O)c2ccc(F)cc2)CC1 [TCMDC-141601],76.11
21,Cc1cccc2c(CON3C(N)=NC(N)=NC3(C)C)cccc12 [TCMDC-131325],30.52
22,O=C(Cn1c(CCc2cccc(F)c2F)nc(=O)c2cccnc21)N(Cc1ccc(-c2ccc(C(F)(F)F)cc2)cc1)C1CCN(C2CCSCC2)CC1 [TCMDC-136559],46.52

row,SMILES,% Inhibition [%]
1,CC[C@H]1CN2CC[C@H]1C[C@H]2[C@H](O)c1cc(/C=C/c2ccccc2)nc2ccc(OC)cc12 [TCMDC-141329],62.86
2,CCOC(=O)c1ccc(-c2cnc(N)c(-c3nc4c(C)cccc4[nH]3)c2)cc1 [TCMDC-135560],19.55
3,Cc1cccc2[nH]c(-c3ccc(-c4ccc(NC(=O)C(C)CN(C)C)cc4)cc3)nc12 (stereo not drawn) [TCMDC-137105],-73.49
4,COc1ccc(Br)cc1C1Nc2ccc3ccccc3c2C2=C1C(=O)CC(c1ccccc1)C2 (stereo not shown) [TCMDC-125675],55.64
5,O=C(NC1CCC1)C1CCN(C(c2ccccc2)c2cc(F)cc(F)c2)CC1 (stereo not shown) [TCMDC-135514],-3.594
6,Cc1cccc2nc(-c3ccc(-c4cccc(CN5CCN(CCN6CCOCC6)CC5)c4)s3)[nH]c12.O=C(O)C(F)(F)F [TCMDC-133925],7.217
7,CCc1[nH]nc(C(=O)Nc2cccc(N3CCCC3)c2)c1C [TCMDC-124845],-34.24
8,O=C(NC1CCN(CCN2CCC(c3ccccc3C(F)(F)F)CC2)CC1)c1ccc(-c2ccc(Cl)cc2)cc1 [TCMDC-138809],-39.81
9,COc1ccccc1OCCN(CC(O)COc1cccc2[nH]c3ccccc3c12)CC(O)COc1cccc2[nH]c3ccccc3c12 (stereo not shown) [TCMDC-141980],-17.57
10,COc1ccc(C2c3ccccc3-c3nc(N)nc(N)c3C2C)cc1 (stereo not shown) [TCMDC-137992],31.51
11,CCc1ccc(NC(=O)N(CCCn2ccnc2)Cc2csc(-c3ccc(CNCc4ccccc4)cc3)n2)cc1 [TCMDC-141797],5.722
12,CCc1ccc(CN2CCC(CN(C(=O)c3ccccc3)c3ccc(Cl)cc3)CC2)cc1 [TCMDC-135382],136.1
13,COc1ccc2ncc(F)c(CCN3CC(O)C(CNCc4ccc5c(c4)OCCO5)C3)c2n1 (stereo not drawn) [TCMDC-136518],55.46
14,CN(CCCCCNC(=O)/C=C/c1ccc(Cl)c(Cl)c1)CCCCc1c[nH]c2ccccc12 [TCMDC-139328],-28.14
15,N=c1n(CCN2CCCCC2)c2ccccc2n1CC(O)c1cccc(Br)c1 (stereo not shown) [TCMDC-125140],60.98
16,O=C(NCc1ccc(Cl)c(Cl)c1)c1ccc(C2CCCN(Cc3ccc4nc[nH]c4c3)C2)cc1 (stereo not shown) [TCMDC-133068],0.7535
17,COCCN1CCC(N(Cc2ccc(-c3ccc(C(F)(F)F)cc3)cc2)C(=O)Cn2c(CCc3cccc(F)c3F)cc(=O)c3c2CCC3)CC1 [TCMDC-141266],34.4
18,Cc1[nH]cc(Br)c(=O)c1-c1ccc(Oc2ccc(OC(F)(F)F)cc2)cc1 [TCMDC-136197],-4.559
19,CC(=O)Nc1ccc(-c2nc3ccc(-c4nc5ccc(NC(C)=O)cc5[nH]4)cc3[nH]2)cc1 [TCMDC-125761],0.4612
20,CS(=O)(=O)CCNCc1nc(-c2ccc3ncnc(Nc4ccc(OCc5ccccc5)c(Cl)c4)c3c2)cs1 [TCMDC-138497],-10.86
21,O=C(Nc1ccc(Cn2ncc(N3CCCNCC3)c(Cl)c2=O)cc1)Nc1ccc(SC(F)(F)F)cc1 [TCMDC-133320],-14.71
